In the library only some 3.3% were active in any assay of this set; here they are far more common.
Tb PYK inh: qHTS of Trypanosoma Brucei Inhibitors | TbPYK enzyme, Kinase-Glo Plus ATP luminescence, 45 min | hit rate 0.12% among 410,000 | pyruvate kinase (Trypanosoma brucei), Q57TT1 | Potency, µM (titrated, usually from 76.8 µM), usual class: inhibitors | AID 624173, 2012; note: nearly all actives have a fitted effect of over 50% in size
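Readout: single end-point luminescence (Kinase-Glo Plus, 10 min). Reaction conditions were TbPYK/substrate plus 130 uM ADP, 45 min at RT, pH 7.2 TEA buffer. No-enzyme wells served as controls, and data were normalized before concentration-response fitting.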
SARS PLpro yeast-1: qHTS of Yeast-based Assay for SARS-CoV PLP; S. cerevisiae expressing SARS-CoV PLpro, growth rescue; Potency, µM (doses to about 32.9 µM), actives largely listed as activators; hit rate 0.19% among 330,000; AID 485353, 2010; calls by dose curve; note: nearly all actives have a fitted effect of over 55% in size
NS1 function inh: qHTS Assay for Inhibitors of Influenza NS1 Protein Function. hit rate 0.4% among 270,000. Potency, µM (series often up to 46.1 µM); calls by dose curve; note: actives are rising curves; nearly all actives have a fitted effect of over 50% in size
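In this qHTS, NS1 from influenza A is expressed in budding yeast, where it slows growth. Cells are switched from glucose to 2% galactose medium (pH 6.0, -URA), treated with compound, and growth recovery is read at OD600.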
Sm TGR block: qHTS Assay for the Inhibitors of Schistosoma Mansoni Peroxiredoxins; Schistosoma mansoni thioredoxin glutathione reductase (TGR), Q962Y6; purified TGR, DTNB reduction, TNB absorbance 405 nm; Potency, µM (highest dose often 114 µM), actives largely listed as inhibitors; hit rate 3% among 360,000; AID 485364, 2010; note: nearly all actives have a fitted effect of over 60% in size
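First, TGR (20 nM dispensed) and NADPH were mixed with compound. Second, a 15 min room-temperature incubation followed. Third, further NADPH and then DTNB were added to start the reaction. Finally, TNB absorbance was monitored kinetically.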
RE007 growth inh: qHTS Assay for Inhibitors of the HIV-1 protein Vpr; S. pombe RE007 Vpr strain, BacTiter-Glo ATP luminescence, 24 h; Potency, µM (highest dose often 92.2 µM), hits mostly inhibitors; hit rate 0.21% among 360,000; active = well fitted falling curve with a large enough effect; inconclusive = small, poorly fitted or top-dose-only effect; inactive = no such curve, though single readings can be large or run the other way; note: nearly all actives have a fitted effect of over 50% in size
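Fission yeast RE007 carrying one integrated HIV-1 vpr copy, seeded at OD 0.01 in PMG+AL medium with 23 nL pinned compound. Grown 24 h at 30 degrees; viability read by BacTiter-Glo luminescence after 5 min.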
LmPK inhibitor: qHTS Assay for Inhibitors of Leishmania Mexicana Pyruvate Kinase (LmPK); hit rate 0.37% among 290,000; Q27686; purified LmPK, Kinase-Glo ATP luminescence, 1 h; Potency, µM (series often up to 57.5 µM), usual class: inhibitors
Target sequence (Q27686 whole entry, looked up): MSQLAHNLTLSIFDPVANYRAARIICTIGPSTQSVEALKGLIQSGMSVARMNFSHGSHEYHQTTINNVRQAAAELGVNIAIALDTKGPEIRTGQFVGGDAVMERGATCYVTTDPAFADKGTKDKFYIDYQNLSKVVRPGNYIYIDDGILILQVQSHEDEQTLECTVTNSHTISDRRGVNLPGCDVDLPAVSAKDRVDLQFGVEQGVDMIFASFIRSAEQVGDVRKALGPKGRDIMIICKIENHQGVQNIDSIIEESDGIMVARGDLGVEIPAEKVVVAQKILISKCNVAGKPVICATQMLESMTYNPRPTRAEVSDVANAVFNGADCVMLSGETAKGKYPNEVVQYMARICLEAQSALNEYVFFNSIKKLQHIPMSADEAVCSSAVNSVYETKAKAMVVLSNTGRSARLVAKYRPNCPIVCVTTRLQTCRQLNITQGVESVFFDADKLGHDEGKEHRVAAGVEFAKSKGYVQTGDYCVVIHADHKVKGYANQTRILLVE
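Pyruvate kinase activity monitored as ATP production (luciferase luminescence). Conditions: 0.1 nM enzyme, 0.5 mM PEP, 0.1 mM ADP, 1 h, RT; normalized against uninhibited and no-enzyme wells.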
SARS PLpro yeast-2: qHTS of Yeast-based Assay for SARS-CoV PLP: Hit Validation; shares compounds with SARS PLpro yeast-1; yeast expressing SARS-CoV PLpro, growth phenotype rescue; calls only; hit rate 19% among 1,000; call rule not given here
Numbers stand for hits; - = inactive; ? = inconclusive; . = no result given; + = active, no number; [ ] = dose if it differs, or a comment. Unless noted, calls come from the whole dose curve; as a rule, active = well fitted curve in the direction sought with a large enough effect; inconclusive = small, poorly fitted or top-dose-only effect, or another doubt; inactive = no such curve, though single readings can be large; an effect the other way counts as inactive or inconclusive.

SMILES	Tb PYK inh	SARS PLpro yeast-1	NS1 function inh	Sm TGR block	RE007 growth inh	LmPK inhibitor	SARS PLpro yeast-2
CCCCC(=O)NC(c1ccc(N(CC)CC)cc1)c1ccc2cccnc2c1O (configuration not stated)	-	3.98µM	-	-	-	-	?
O=C(CCCn1c(=O)c2cccn2c2cccnc21)Nc1ccccc1C(F)(F)F	-	.	.	-	.	.	.
O=C(COC(=O)c1ccc2ncsc2c1)Nc1ncc(Cl)cc1Cl	-	22.4µM	-	-	-	-	-
CCn1c(CN2CCCCC2)nc2cc(NC(=O)c3cc(OC)c(OC)c(OC)c3)ccc21	-	.	.	-	.	.	.
COc1ccc(-c2nc(CCNS(=O)(=O)c3ccc4c(c3)OCCO4)cs2)cc1	-	-	-	-	-	-	.
Cc1cc(C(=O)N/N=C/c2cc(Br)cc([N+](=O)[O-])c2O)c2ccccc2n1	-	1.8µM	-	-	-	-	-
CC(/C=N/N1CCN(c2ccccc2)CC1)=C\c1ccccc1	-	-	-	-	-	-	.
CCOc1ccccc1-n1nnnc1SCC(=O)N1CCCC1=O	-	-	.	.	-	.	.
Cc1nn(C)cc1/C=N/NC(=S)Nc1ccc(Cl)cc1Cl	-	?	-	-	-	-	+
COc1cccc(C(=O)CSc2nnc(-c3cc(OC)c(OC)c(OC)c3)o2)c1	-	?	-	-	-	-	?
Cc1ccc(C(=O)N/C(=C\c2cn(C)c3ccccc23)C(=O)NCCCN2CCOCC2)cc1	-	-	-	-	-	-	.
O=C(CNC(=O)c1cccc(Br)c1)N/N=C/c1cc(Br)cc(Br)c1O	-	3.5µM	.	-	-	-	+
COc1ccc(NC(=O)c2nc(SCc3ccccc3F)ncc2Cl)cc1	-	.	.	-	.	.	.
COc1ccc2c(c1)c1c(c(=O)n(-c3ccccc3C)c(=O)n1CC(=O)NCc1ccc(C)cc1)n2C	-	.	.	-	.	.	.
CCN1CCc2nc(SCC(=O)Nc3ccc(OC)cc3)c(C#N)cc2C1	-	-	?	-	-	-	.
COC(=O)Cc1[nH]n(-c2ccccc2)c(=O)c1C(C)=Nc1ccccc1	-	-	.	-	-	-	.
C[C@@H]1CN([C@H](C)CO)C(=O)c2cc(NS(=O)(=O)c3cn(C)cn3)ccc2O[C@H]1CN(C)C(=O)Nc1ccccc1	-	?	.	.	-	.	-
Cc1cc(C)c(S(=O)(=O)N2CCCOC2CNC(=O)C(=O)NCCCn2ccnc2)c(C)c1 (configuration not stated)	-	?	-	-	-	-	?
Cc1ccc(NC(=O)CCC(=O)N/N=C/c2coc3ccc(F)cc3c2=O)cc1	-	.	.	.	-	.	.
CC(C)C[C@H](NC(=O)c1[nH]cnc1C(=O)N[C@H](C)c1ccccc1)C(=O)OC(C)(C)C	-	-	-	-	-	-	.
Cc1ccccc1CC(=O)NCCN1CCCCC1	-	-	-	-	-	-	.
CCN1CCN(C(=O)c2cnn(-c3cccc(C)c3)c2C2CCN(C(=O)OC(C)(C)C)CC2)CC1	-[15.4 µM]	.	.	-	.	.	.
COc1ccc(C(C)=O)cc1CSc1nnc(-c2ccncc2)n1C	-	-	.	-	-	-	.
CCOC(=O)c1ccc(NC(=O)C2=C(C)C(=O)OC23CCCCCC3)cc1	-[15.4 µM]	.	.	-	.	.	.
C[C@H](CO)N1C[C@H](C)[C@@H](CN(C)S(=O)(=O)c2ccccc2)Oc2ccc(NC(=O)Nc3ccccc3)cc2C1=O	-	-	.	.	-	.	.
SMILES	Tb PYK inh	SARS PLpro yeast-1	NS1 function inh	Sm TGR block	RE007 growth inh	LmPK inhibitor	SARS PLpro yeast-2
Cc1ccc2oc(=O)c3cc(C(=O)Nc4ccc(C)c(F)c4)sc3c2c1	-	.	.	?	.	.	.
CC(/C=C/c1ccccc1)=N\NC(N)=S	-	13µM	-	-	-	-	+
CCCN1C(=O)C(NC(C)=O)c2ccccc21 (configuration not stated)	-	-	-	-	-	-	.
CCOc1ccc2cc(C3CC(c4ccco4)=NN3S(=O)(=O)c3ccccc3)c(Cl)nc2c1 (configuration not stated)	-	-	?	-	-	-	.
COc1cccc(CNC(=O)Cn2c(C)c3cnn(-c4ccccc4)c(=O)c3c2C)c1	-	.	.	-	.	.	.
CC(=O)NC(C)c1cc(Cl)c2cccnc2c1O (configuration not stated)	-	?	.	-	.	.	-
CCCCn1nc(C(=O)NCc2ccccc2CN2CCCC2)c2ccccc2c1=O	-	-	.	-	-	.	.
Nc1nc(-c2ccco2)cs1	-	-	-	?	-	-	.
COc1ccc(CNCc2ccncc2)c(OC)c1	-	-	-	-	-	-	.
COc1ccccc1CNc1ccc(-c2nc(C)no2)cc1[N+](=O)[O-]	-	.	.	-	.	.	.
CN(C)c1cc[n+](CC(=O)Nc2cc(C(F)(F)F)ccc2Cl)cc1	-	?	-	?	-	-	-
O=S(=O)(NCCc1csc(-c2cccnc2)n1)c1ccc2c(c1)OCCO2	-	?	-	-	-	-	-
NS(=O)(=O)c1cccc(NC(=O)CCSc2ccccc2Cl)c1	-	?	-	-	-	-	-
Cc1c(C(=O)N(Cc2ccccc2F)C2CCS(=O)(=O)C2)oc2ccc(F)cc12 (configuration not stated)	-	.	.	-	.	.	.
Cc1ccc(N2C(=O)CC(Sc3nccc(C)n3)C2=O)cc1 (configuration not stated)	-	-	-	?	-	-	.
O=C(COC(=O)c1ccccc1C(=O)c1ccc(Cl)c([N+](=O)[O-])c1)NC1CCCCCC1	?	3.55µM	?	-	-	-	+
CCOC(=O)N1CCc2c(sc3c2c(=O)n(Cc2ccccc2)c(=O)n3CC(=O)Nc2ccc(F)cc2)C1	-	.	.	-	.	.	.
O=C1CC(N2CCOCC2)C(=O)N1c1cccc(Cl)c1 (configuration not stated)	-	-	-	?	?	-	.
COc1ccc(C)cc1NC(=O)c1ccc2c(c1)N(Cc1cccc(Cl)c1)C(=O)c1ccccc1S2=O (configuration not stated)	-	.	.	-	.	.	.
C=C(C)Cn1c(SCC(=O)N/N=C/c2c(O)ccc3ccccc23)nc2ccccc2c1=O	-	10µM	-	-	-	-	+
c1ccc2c(c1)CC1(CCCCC1)n1nnnc1-2	-	14µM	-	-	-	-	-
CCCC(=O)NC(c1ccc2c(c1)OCO2)c1cc(Cl)c2cccnc2c1O (configuration not stated)	-	2.82µM	-	-	-	-	-
CCOc1ccc(CC(=O)Nc2c(C(=O)Nc3ccc(OC)cc3OC)oc3ccccc23)cc1	-	.	.	-	.	.	.

Compound activity (PubChem)
